From PubChem BioAssay
KCNQ2 pot: potentiators of rat KCNQ2 potassium channel | AID 2239, 2010 | Potassium voltage-gated channel subfamily KQT member 2 (Rattus norvegicus), O88943 | B-score at 10 µM | CHO-K1 KCNQ2, FluxOR thallium flux fluorescence; active compounds read high | 310,000 compounds, 0.54% hits;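 active means fluorescence ratio B-score at least 3 SD of library B-scores, with initial fluorescence B-score within 3 of them, cut at about 5.3 in these data; same plate scores as AID 2156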;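 further: B-score of peak minus minimum over baseline fluorescence ratio after K+ and Tl+ stimulus; positive B-score means potentiation of KCNQ2 with more thallium influx and brighter signal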
KCNQ2 inh: rat KCNQ2 potassium channel inhibitors, primary screen, cell-based, CHO-K1, FluxOR thallium flux, B-score | 20 min; active compounds read low | Potassium voltage-gated channel subfamily KQT member 2 (Rattus norvegicus), O88943 | B-score at 10 µM | 310,000 compounds, 1.1% hits;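 active means fluorescence ratio B-score at most minus 3 library SDs, with starting brightness B-score within 2 library SDs, cut at about -5.5 in these data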
Kir21 conf inh: mouse Kir2.1 channel blockers, retest, confirmation, cell-based, FluxOR thallium flux, duplicate. shares compounds with KCNQ2 pot. 2,300 compounds, 41% hits. Kir2.1-expressing cells, FluxOR thallium flux fluorescence; active compounds read low. AID 2032, 2009. Tl flux remaining, % of negative control (active compounds read low), % at 10 µM;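 active means Primary-screen hit whose thallium flux fell at least 3 control SD below untreated wells in both duplicates, with normal baseline fluorescence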
HEK293 ctr: alters thallium flux in parental HEK293 cells, Kir2.1 counter-screen; shares compounds with KCNQ2 pot; FluxOR thallium flux fluorescence; 0% = unstimulated blank wells; FluxOR signal as % of negative control (100 = no effect), % at 10 µM; AID 2105; 2,300 compounds, 19% hits;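 active means dye signal at least 3 control SD above or below untreated wells in both duplicates, raw fluorescence within 3, either direction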;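 further: percent is based on the flux ratio of peak minus minimum fluorescence over baseline F0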
CHO-K1 Tl ctr: nonspecific thallium flux increase in parental CHO-K1, confirmation, counter-screen for KCNQ2 potentiator project, cell-based, FluxOR thallium flux, duplicate; shares compounds with KCNQ2 pot; parental CHO-K1 cells, FluxOR thallium flux fluorescence; zero = vehicle mean+3SD, 100% = vehicle-minus-blank window; activity increase over 3SD of controls, % at 10 µM; 1,200 compounds, 43% hits; AID 2282, 2010;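 active means signal rise of at least 3 SD above the untreated control mean, in both duplicate wells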;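 further: counter screen of KCNQ2 potentiator hits so any rise reflects channel-independent effects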
KCNQ1 sel pot: human KCNQ1 channel potentiation off-target, confirmation, selectivity assay for KCNQ2 potentiator project, cell-based, CHO, FluxOR thallium flux. shares compounds with KCNQ2 pot. CHO KCNQ1 stable, FluxOR thallium flux fluorescence; beyond 3SD, as % of vehicle-control signal. activation over 3SD threshold, % at 10 µM. 1,200 compounds, 28% hits. AID 2283, 2010;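 active means fluorescence ratio rise of at least 3 SD of vehicle wells above their mean, in both replicate wells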
Target sequence (P51787 whole entry, looked up): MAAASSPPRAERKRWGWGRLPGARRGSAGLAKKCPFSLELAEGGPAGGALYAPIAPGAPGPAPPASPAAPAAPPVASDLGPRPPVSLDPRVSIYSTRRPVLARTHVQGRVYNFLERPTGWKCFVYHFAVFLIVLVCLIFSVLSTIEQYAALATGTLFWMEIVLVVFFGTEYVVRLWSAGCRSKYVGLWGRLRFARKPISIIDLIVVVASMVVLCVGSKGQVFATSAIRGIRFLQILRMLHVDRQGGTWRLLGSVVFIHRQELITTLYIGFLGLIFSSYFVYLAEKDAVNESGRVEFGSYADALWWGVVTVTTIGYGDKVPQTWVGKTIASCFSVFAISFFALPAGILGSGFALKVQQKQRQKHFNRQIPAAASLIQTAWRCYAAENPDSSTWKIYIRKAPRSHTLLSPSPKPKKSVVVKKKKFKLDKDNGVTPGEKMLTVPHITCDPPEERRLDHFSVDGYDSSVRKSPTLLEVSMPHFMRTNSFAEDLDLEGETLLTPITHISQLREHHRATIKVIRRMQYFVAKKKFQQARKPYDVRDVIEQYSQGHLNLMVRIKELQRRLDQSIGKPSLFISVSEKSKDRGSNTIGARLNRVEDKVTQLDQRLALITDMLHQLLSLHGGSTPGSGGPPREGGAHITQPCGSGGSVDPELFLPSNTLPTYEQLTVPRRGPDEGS
KCNQ2 pot confirm: rat KCNQ2 channel potentiators, confirmation, cell-based, CHO, FluxOR thallium flux, duplicate; shares compounds with KCNQ2 pot; CHO-KCNQ2 cells, FluxOR thallium flux fluorescence; potentiation, less the hit threshold, % at 10 µM; 1,200 compounds, 68% hits; AID 2287, 2010;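 active means fluorescence ratio rising 3 SD or more over the vehicle control mean in both replicates, plus primary screen hit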;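 further: peak minus minimum thallium fluorescence divided by baseline after K/Tl stimulus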
Kir2-1 sel: mouse Kir2.1 channel activation off-target, confirmation, selectivity assay for KCNQ2 potentiator project, cell-based, HEK293, FluxOR thallium flux; shares compounds with KCNQ2 pot; 1,200 compounds, 2% hits; HEK293 Kir2.1, FluxOR thallium flux fluorescence; activity over 3SD threshold, % at 10 µM; AID 2345, 2010;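 active means fluorescence ratio rise of at least 3 SD above the vehicle-control mean, seen in both replicates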
KCNQ2 W236L pot: potentiators of retigabine-insensitive KCNQ2 W236L, mechanism study for KCNQ2 potentiator project, cell-based, rat KCNQ2 W236L, CHO, automated patch clamp; shares compounds with KCNQ2 pot; AID 2558, 2010; current increase over 3SD of negative controls (%), active compounds read high, % at 25 µM; automated patch clamp current; 940 compounds, 10% hits;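 active means current increase at least 3 SD of the untreated controls above them in both duplicate recordings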
Of the large screens only hits and unclear results are named; the others gave an inactive call (follow-up assays come after a bar, where shown). Compounds with a hit are over-represented: about 1.6% of the library has one in this group of screens.

COc1ccc(C(=O)NC(C)C2CC3CCC2C3)c(OC)c1 (configuration not stated)	none (no result: KCNQ2 pot)
c1ccc(CCN=C2CCCc3c2[nH]c2ccccc32)cc1	none (no result: KCNQ2 pot) | Kir21 conf inh 19.5% | HEK293 ctr 70.5%
CC(C)C(C(=O)OCC(=O)c1ccccc1)N1C(=O)C2C3C=CC(C3)C2C1=O (configuration not stated)	none (no result: KCNQ2 pot)
CCN1C(=O)N[C@@H](c2cccc(F)c2)C(C(=O)OC)=C1C	none
O=c1c2ccccc2nc(-c2ccc(Cl)c(Cl)c2)n1O	KCNQ2 pot 14.6 | Kir21 conf inh inactive | HEK293 ctr 313.5% | CHO-K1 Tl ctr inactive | KCNQ1 sel pot inactive | KCNQ2 pot confirm 49.7 | Kir2-1 sel inactive | KCNQ2 W236L pot inactive
Cn1c(=O)c(C(=O)c2ccc(S(C)(=O)=O)c(Cl)c2Cl)c(O)c2ccccc21	none (no result: KCNQ2 pot)
O=C1CN(C(=O)CNCc2ccccc2)c2ccccc2N1	none
CCCN(CCC)Cc1cc(=O)oc2cc3c(cc12)CCC3	none (no result: KCNQ2 pot)
Cc1ccc2ncnc(Oc3ncccc3NC(=O)C(C)(C)C)c2c1	none
CC(=O)Nc1cccc(C(=O)OC(C)C(=O)NCc2ccc3c(c2)OCO3)c1 (configuration not stated)	none
CN(CC(=O)Nc1ccc(F)cc1)C(=O)CN1C(=O)NC2(CCCc3ccccc32)C1=O (configuration not stated)	none
O=C(O)CCSc1ncnc2sc(-c3ccccc3)cc12	KCNQ2 pot 9.6 | Kir21 conf inh inactive | HEK293 ctr 198% | CHO-K1 Tl ctr 17 | KCNQ1 sel pot 3.1 | KCNQ2 pot confirm 33 | Kir2-1 sel inactive | KCNQ2 W236L pot 16%
CCN(CC)c1ccc(NC(=O)C2CC3CCC2C3)cc1 (configuration not stated)	KCNQ2 pot 22.8 | Kir21 conf inh inactive | HEK293 ctr inactive | CHO-K1 Tl ctr 2.7 | KCNQ1 sel pot inactive | KCNQ2 pot confirm 65.0 | Kir2-1 sel inactive | KCNQ2 W236L pot inactive
CCOC(=O)Cn1cnc(-c2ccc([N+](=O)[O-])cc2)c1	none (no result: KCNQ2 pot)
COCCN=C1N[C@@H](c2ccccc2)C(C(=O)OC)=C(C)N1Cc1ccccc1	none (no result: KCNQ2 pot)
COc1ccc(NC(=O)c2c3c(nc4ccccc24)CCC3)cc1	none (no result: KCNQ2 pot)
O=C(CSc1ccc(F)cc1)Nc1nnc(-c2ccco2)o1	none
S=C(Nc1ccc(Oc2ccccc2)cc1)Nc1cccnc1	KCNQ2 pot 18 | Kir21 conf inh inactive | HEK293 ctr inactive | CHO-K1 Tl ctr 8.9 | KCNQ1 sel pot inactive | KCNQ2 pot confirm 83 | Kir2-1 sel inactive | KCNQ2 W236L pot 4.7%
NC1=NC[C@H](c2ccccc2)N1CCCCC1CCCCC1	none (no result: KCNQ2 pot) | Kir21 conf inh 38% | HEK293 ctr inactive
CN(C)CCCNC(=O)c1cc(C(=O)c2c(Cl)cccc2Cl)c[nH]1	none (no result: KCNQ2 pot)
O=C(Nc1ccc(OC(F)(F)F)cc1)c1[nH]ncc1[N+](=O)[O-]	none (no result: KCNQ2 pot)
O=C(NNC(=O)c1ccccc1OCc1ccc(F)cc1)c1ccncc1	KCNQ2 pot 6.1 | Kir21 conf inh inactive | HEK293 ctr inactive | CHO-K1 Tl ctr 23 | KCNQ1 sel pot inactive | KCNQ2 pot confirm inactive | Kir2-1 sel inactive
O=C(/C=C/c1cccnc1)c1ccc(O)cc1	none (no result: KCNQ2 pot)
O=C(Nc1nnc(CCN2CCCCC2)s1)c1ccc(Cl)cc1Cl	none (no result: KCNQ2 pot)
O=C(Nc1ccc(S(=O)(=O)N2CCCC2)cc1)c1cccnc1Cl	none (no result: KCNQ2 pot)
CCC(C)NC(=O)CN(c1cc(Cl)cc(Cl)c1)S(C)(=O)=O (configuration not stated)	none
S=C(NCCc1ccc(Cl)cc1)NCc1ccccc1	none (no result: KCNQ2 pot) | Kir21 conf inh inactive | HEK293 ctr inactive
O=C(c1cc(C(=O)N2CCOCC2)c2nc3ccccc3n2c1)c1ccccc1O	none (no result: KCNQ2 pot)
CCCCC(=O)N/N=C(/C)C1=C(C)C(C)(C)OC1=O	none
Cn1c(CC(=O)Nc2ccc(Cl)cc2)nnc1SCC(=O)N1CCOCC1	none
COC(=O)C1=C(C)N(Cc2ccccc2)C(=NCc2ccccc2)N[C@H]1c1cccc(F)c1	none (no result: KCNQ2 pot) | Kir21 conf inh 19% | HEK293 ctr inactive
Cc1cc(Cl)c(S(=O)(=O)N2CCN(c3ccc(F)cc3)CC2)cc1OCC(=O)NC1CCCCC1	KCNQ2 pot 16 | Kir21 conf inh inactive | HEK293 ctr inactive | CHO-K1 Tl ctr 53 | KCNQ1 sel pot inactive | KCNQ2 pot confirm 60 | Kir2-1 sel inactive | KCNQ2 W236L pot inactive
COC(=O)C1=C(C)N(Cc2ccccc2)C(=S)N[C@H]1c1cccc(F)c1	none (no result: KCNQ2 pot)
CC1Cc2cc(/C=C3/SC(=S)NC3=O)ccc2O1 (configuration not stated)	KCNQ2 pot 10 | Kir21 conf inh inactive | HEK293 ctr 145% | CHO-K1 Tl ctr inactive | KCNQ1 sel pot inactive | KCNQ2 pot confirm 7.8 | Kir2-1 sel inactive | KCNQ2 W236L pot 4.5%
CC(C)c1ccc(CNc2ncccn2)cc1	none (no result: KCNQ2 pot)
CCOC(=O)c1cnc2c(C)cccc2c1NCCc1ccc(OC)c(OC)c1	none (no result: KCNQ2 pot) | Kir21 conf inh inactive | HEK293 ctr inactive
O=C(CC12CC3CC(CC(C3)C1)C2)Nc1c(F)cccc1F	KCNQ2 pot 9.96 | Kir21 conf inh inactive | HEK293 ctr inactive | CHO-K1 Tl ctr inactive | KCNQ1 sel pot inactive | KCNQ2 pot confirm 33.1 | Kir2-1 sel inactive | KCNQ2 W236L pot inactive
OCC1(CCOc2ccccc2)CCN(Cc2ccncc2)CC1	none (no result: KCNQ2 pot)
CN(c1ccccc1)c1ccc(/C=C/[N+](=O)[O-])cc1	none (no result: KCNQ2 pot) | Kir21 conf inh inactive | HEK293 ctr inactive
COCCNC(=O)CCc1nnc2ccc(N3CCC(C)CC3)nn12	none
